The values below come from paper PMC12136788.

Where a chain is given by its changes, count along the chain named. The full ranking holds about 24,000 sequences; the median of “enrichment r” is about 0.99, and the highest 2% start at about 3.7. This excerpt belongs to a sample that is enriched for the highest values.

T1: UNK ZnF1-3 (human, UniProt Q9C0B0 31-174)
T1 sequence: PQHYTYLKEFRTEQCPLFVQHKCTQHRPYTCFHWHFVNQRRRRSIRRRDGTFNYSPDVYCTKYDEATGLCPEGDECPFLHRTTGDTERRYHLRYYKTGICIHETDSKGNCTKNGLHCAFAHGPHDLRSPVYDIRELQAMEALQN

B1: chr2:42509997:42509998:+_ENSG00000143924_ENST00000318522|hu_mus|hu_hu_hu_mus_True|28_48 (ssRNA)
RNA: GGGAGUUCUACAGUCCGACGAUCUCGCUGAGUCCUCUCCUCAUAAUUAAACAGGACUACCACUGAGGCGAUAAAAUAAACUAUCUCCCCGGUCGGAAGCAGGUAUACAUUAGCUCUACAGUCCUUUCCUCGAUAACCGUAUACCAACAGAGGAUUGAGCAUCA
B2: chr3:108363203:108363204:-_ENSMUSG00000068732_ENSMUST00000090546|mus_hu|FALSE|FALSE (ssRNA)
RNA: GGGAGUUCUACAGUCCGACGAUCCCAGGUUUUGAGACGAGGUACUUUCUUGAAGUAGGCACAGGUGCAAACAAAGAGCAAACCAAACACCAGAAUCCCAUCCAAGGAGUACACGUUCGUCAUGGCGGCUGGCCCUGGACCUGGCAACAGAGGAUUGAGCAUCA
B3: chr2:216981417:216981418:+_ENSG00000079246_ENST00000392132|hu_hu|hu_hu_hu_mus_True|48_58 (ssRNA)
RNA: GGGAGUUCUACAGUCCGACGAUCCUGAUACUGGUCCUUGCCAGCAAGGGCAUUAUCAGUGCCAUCUGUGCCAUAGAGGACUAAAGCAAUCUCAUCCUUGCUCUCCGAAAAUACCUGUCGUUGGACAAACAUAGUCAUCACUUUCAACAGAGGAUUGAGCAUCA
B4: 91404753_91404873_2338_CDS_ENSG00000122482_ENST00000337393|human|control|control (ssRNA)
RNA: GGGAGUUCUACAGUCCGACGAUCAGGUUUUUGGUCAACGCUGCUUUUAAUUGUAACAUUCUUAUGAGGAGAGCUGUUUUGAUUGCACAUGUUUACACCUGAUUGGGCAAUGCUUUUCCGAGCUUUCUGUAUUCUGUGUGGCCGCAACAGAGGAUUGAGCAUCA
B5: 77768493_77775406_9844_CDS_ENSG00000091656_ENST00000521891|human|control|control (ssRNA)
RNA: GGGAGUUCUACAGUCCGACGAUCACUGCUGAGAGACAGGGCAGGAGACGAAGUAGCUGAAGUAGGAAACCCAAGCAUGCCUGCACCGGGAGGUGUUAAAGUGUUUGAAUUUUGUGGAAAUCCCGGCAAGGAGGAUGGACCGUUCAACAGAGGAUUGAGCAUCA
B6: chr2:153593888:153593889:+_ENSMUSG00000027479_ENSMUST00000028981|mus_hu|FALSE|FALSE (ssRNA)
RNA: GGGAGUUCUACAGUCCGACGAUCAGUAGUGGGUGAGACACAUUUUGCAGAAUCCUGCCAAACAAAGGAACUGAAUAGGCUGUGGGCAAAGCAAAUGAGGGAGAGUUAAGGAAUGAAGUAUUUUAAAUAUUAAUAAUUAAUUCACAACAGAGGAUUGAGCAUCA
B7: chr2:153593888:153593889:+_ENSMUSG00000027479_ENSMUST00000028981|mus_mus|FALSE|FALSE (ssRNA)
RNA: GGGAGUUCUACAGUCCGACGAUCCUCAGUAGUGGGUAACACAUUUUGCAGAGUUCGCCAAACAAAGGAAUUGAAUAGGCUAUGGGUAAAGCAAUUGAGGGAGAAUUAAGGAAUGAAGUAUUUUAAAUAUUAAUAUUUCAGUCACAACAGAGGAUUGAGCAUCA
B8: chr6:39351226:39351227:-_ENSMUSG00000029922_ENSMUST00000031985|mus_hu|FALSE|FALSE (ssRNA)
RNA: GGGAGUUCUACAGUCCGACGAUCGACAAAGUUAGAUGUGAUCCGGCAUUCUGGGCAGGACUUUAUGAUCUUGCUCUCAAAUUGCUUAGCACUCCUCCACUUGCGAAUGCACUUGAGACAGUAGGUGUGGUUGCAGUUGGAGAGCAACAGAGGAUUGAGCAUCA
B9: chr3:54535082:54535083:-_ENSMUSG00000027752_ENSMUST00000029316|mus_mus|FALSE|FALSE (ssRNA)
RNA: GGGAGUUCUACAGUCCGACGAUCGCAGGCAUCCAAAAUGUUCCCAUCGUAGUCUAGACAAAUGAGGUCACAGUAUAGAACCCAAGCAAGCUUGCCUGGAGAAAUGCAUAAAUCCUCUUUCUUAAUCACCUGUGAGUUGUCAACCAACAGAGGAUUGAGCAUCA
B10: chr4:144447494:144447495:+_ENSG00000153147_ENST00000283131|hu_hu|motif|central (ssRNA)
RNA: GGGAGUUCUACAGUCCGACGAUCCCAGUUGUGUAAUGUAGACUUAGGAACCAAAACCAUAUGAGGCCCAGGAAUGUUUCGGUAAUGUUUCAUGUACCCAAGAAGAGAAAUUGUUUGAAGAGUCUUUCCUAGGCCCAUUUCAUCCAACAGAGGAUUGAGCAUCA
B11: 36153137_36166621_529_CDS_ENSG00000145604_ENST00000274255|human|control|control (ssRNA)
RNA: GGGAGUUCUACAGUCCGACGAUCCGCUAGGCGAUACCACCUCUUACAAACACCAGAGACCUUUAGCAGCUCAGGGAGGCACAGACAGGAAAAGAUUCCCAAGAGCAGCUCAUCCGGAAGGGAGUCCCAUGAAACACCUGGAAACAACAGAGGAUUGAGCAUCA
B12: chr4:99801976:99801977:-_ENSG00000151247_ENST00000280892|hu_hu|motif|central (ssRNA)
RNA: GGGAGUUCUACAGUCCGACGAUCAACACAUUUAUGGAUUCUGGGGAUGUGUACUGUAAUUCUUUGAUUGGGAUAGUGGAAACUCGGGCCAAAAAAAAAAAAAAAAAUGAACACAGAAGUACAAGACAAAGGCGAAUGAGACUUCAACAGAGGAUUGAGCAUCA
B13: 18505133_18505253_973_CDS_ENSG00000101310_ENST00000262544|human|control|control (ssRNA)
RNA: GGGAGUUCUACAGUCCGACGAUCUUCACAGCUUAGCUCAUGAACCUGCACCAUCCUUCCAAAUGUGAUCAGACCCACCAGAGCAUCUGGAGGAAGAAGACUCAGGGACAUCUGCAGGGACUCUUUGAGUGCUUGAAGGUCAUCCAACAGAGGAUUGAGCAUCA
B14: chr11:75578338:75578339:+_ENSMUSG00000020849_ENSMUST00000067664|perfect_dup|motif|central (ssRNA)
RNA: GGGAGUUCUACAGUCCGACGAUCAAAGGGGAGGGGAGAAAAAAAAAAAAGAAAAAGAAAGAAAAACAACAGGGCAGGAACCGGAAUUCUGAGACCAAAUGUGAAAGUCAAAUUUGGUGGUUCUCAGUGACAAUGGGGAACUUCCAACAGAGGAUUGAGCAUCA
B15: chr15:103023242:103023243:-_ENSMUSG00000009575_ENSMUST00000118152|mus_hu|FALSE|FALSE (ssRNA)
RNA: GGGAGUUCUACAGUCCGACGAUCAACAUCUGAACUAGCAGCUUUGAUGAGGGGUGGGGGGCAGAAAAUUUGCCGAGUCACUAAGUAGUUCCAGUCUUGGAGACAGCUCAGUGAGGACCAAAGCCUGUGUGUCAGGCUUAAACUCAACAGAGGAUUGAGCAUCA
B16: chr7:116176368:116176369:+_ENSMUSG00000031028_ENSMUST00000033341|mus_hu|FALSE|FALSE (ssRNA)
RNA: GGGAGUUCUACAGUCCGACGAUCAGACACACACAUACACAGACGGACACAGAGCACCUUGGAGCCAGAAGGAAAGGAAAGCUAGACUUGGAGAAGAGUUGGGGAAGUGAACUUCACCACUCUGCAGAAUUGUUCUGGGGCAGACAACAGAGGAUUGAGCAUCA
B17: chrX:7701523:7701524:-_ENSMUSG00000031166_ENSMUST00000033506|mus_mus|FALSE|FALSE (ssRNA)
RNA: GGGAGUUCUACAGUCCGACGAUCCAGGCAAGUGUGGGGUCCACCCAAACAGUAGCUGCCAAUGUUGGGGAGUUUGACAACCUAACCUGGUGAAAGCCCCGUGGUUGAACUUAACAUUCUGCACCUAAUUUCCCUACUGCUGUCCAACAGAGGAUUGAGCAUCA
B18: chr4:124323795:124323796:+_ENSG00000164056_ENST00000339241|hu_hu|FALSE|FALSE (ssRNA)
RNA: GGGAGUUCUACAGUCCGACGAUCCCAUGAGUUAGACCUUGGCAACAGGGGAAGAGAAGGUGGGAAACAGGGAAAAAUUCUAAAGAAAACAAAAACAAAAACAAAAACAAAAAACAGCCACAACUUGAAAGCUAAAAGUUCAGGCAACAGAGGAUUGAGCAUCA
B19: chr7:135839593:135839594:+_ENSMUSG00000042105_ENSMUST00000151237|mus_hu|FALSE|FALSE (ssRNA)
RNA: GGGAGUUCUACAGUCCGACGAUCAGAAUCAGUCACUUCAACAGAGUAAAGCUCUAAAGACACCAGACGAACCAAUACUUGUUGGAAUAUGCCAUACAACUUUCUUACUGUGGGGAUUACAGGGGCAGCCCUGGUUCUGUGUGGCAACAGAGGAUUGAGCAUCA
B20: chr4:124323795:124323796:+_ENSG00000164056_ENST00000339241|hu_hu|motif|central (ssRNA)
RNA: B18 RNA with U80G, A81G
B21: chr11:75578338:75578339:+_ENSMUSG00000020849_ENSMUST00000067664|perfect_dup|FALSE|FALSE (ssRNA)
RNA: B14 RNA with G82U, G83A
B22: chr2:69570450:69570451:+_ENSMUSG00000042133_ENSMUST00000090858|mus_hu|FALSE|FALSE (ssRNA)
RNA: GGGAGUUCUACAGUCCGACGAUCACAAAGACAACGAAAGUUCUCGCAUGUUUUGGGGCACACAUCAGAAAAUAAUUCAAAGACAACUCUUCCAGCAGGUUGAUUGUUAAUGGCAAUGUCAAAAAAACAUCGAGGACGUUGAACCAACAGAGGAUUGAGCAUCA

This assay deals with T1, UNK ZnF1-3. The experiment in a line: nsRBNS (natural sequence RNA bind-n-seq); RBNS binding buffer (assumed for nsRBNS): 25 mM Tris pH 7.5, 150 mM KCl, 3 mM MgCl2, 0.01% Triton X-100, 500 ug/ml BSA, 20 U/ml SUPERase-In, 4 C; UNK is unkempt and MSI1 is Musashi-1; names of the RNAs are library labels; protein concentration not given here; high values mean tight binding.
As to B1, the binding signal is 1.03 enrichment R. For B2, the binding signal is 1.56 enrichment R.

For B3, the binding signal was 0.722 enrichment R. As for B4, the figure is 0.646 enrichment R; as for B5, 1.52 enrichment R; as for B6, 4.38 enrichment R.

In turn, B7 came in with a binding signal of 2.24 enrichment R.

Regarding B8, the binding signal turned out to be 0.754 enrichment R. For the molecule B9, the binding signal is 1.32 enrichment R. B10 came in with a binding signal of 1 enrichment R. In the case of B11 it was 1.46 enrichment R. As for B12, the figure is 3.29 enrichment R; as for B13, 1.32 enrichment R; as for B14, 5.06 enrichment R. Molecule B15 registered a binding signal of 1.22 enrichment R. B16: the binding signal is 3.99 enrichment R. In the case of B17 it was 1.26 enrichment R; in that of B18, 4.13 enrichment R; in that of B19, 1.69 enrichment R. For B20, the binding signal was determined as 3.58 enrichment R. As for B21, the figure is 4.7 enrichment R; as for B22, 1.49 enrichment R.
